# Test results from publication PMC7862700, “An all-to-all approach to the identification of sequence-specific readers for epigenetic DNA modifications on cytosine”.
# What was measured:
# Test in all cases: DAPPL (digital affinity profiling via proximity ligation, sequencing); 10 mM Tris-HCl pH 7.5, 50 mM NaCl, 1 mM DTT, 4% glycerol, room temperature, 30 min; GST-TFs on glutathione beads, 16-mer random dsDNA library, 0.1% formaldehyde crosslink after washing; high values mean tight binding
# [1] = target: T1, FLI1 (Homo sapiens, UniProt Q01543 1-452); details: protein: recombinant; tags: N-terminal GST; dsDNA, one strand shown
# T1 sequence: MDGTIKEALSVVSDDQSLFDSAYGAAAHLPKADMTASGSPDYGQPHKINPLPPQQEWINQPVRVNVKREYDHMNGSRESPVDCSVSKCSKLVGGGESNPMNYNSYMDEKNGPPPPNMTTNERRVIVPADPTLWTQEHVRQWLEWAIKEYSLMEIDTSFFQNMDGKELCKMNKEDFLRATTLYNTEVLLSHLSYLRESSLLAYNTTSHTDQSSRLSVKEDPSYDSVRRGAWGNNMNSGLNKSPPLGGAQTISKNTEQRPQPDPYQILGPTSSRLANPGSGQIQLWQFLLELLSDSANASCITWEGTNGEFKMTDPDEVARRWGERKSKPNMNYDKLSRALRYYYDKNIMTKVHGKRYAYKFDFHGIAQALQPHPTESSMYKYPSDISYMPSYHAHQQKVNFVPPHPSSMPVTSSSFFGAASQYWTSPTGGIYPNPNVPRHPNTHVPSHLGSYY
# How it was run: (§1)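 Human transcription factors were made in yeast as GST fusions, captured on glutathione beads and barcoded with DNA. With a tag-only sample included, the pool was incubated with 200 nmole of a random double-stranded 16-mer DNA library in Tris/NaCl/DTT/glycerol buffer at room temperature for 30 min, then crosslinked with 0.1% formaldehyde after washing, ligated by proximity, amplified and sequenced. For binding signal, each hexamer's read frequency for a factor is divided by its frequency for the tag-only sample.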
# [2] = target: T2, ELK1 (Homo sapiens, UniProt P19419 1-428); details: protein: recombinant; tags: N-terminal GST; dsDNA, one strand shown
# T2 sequence: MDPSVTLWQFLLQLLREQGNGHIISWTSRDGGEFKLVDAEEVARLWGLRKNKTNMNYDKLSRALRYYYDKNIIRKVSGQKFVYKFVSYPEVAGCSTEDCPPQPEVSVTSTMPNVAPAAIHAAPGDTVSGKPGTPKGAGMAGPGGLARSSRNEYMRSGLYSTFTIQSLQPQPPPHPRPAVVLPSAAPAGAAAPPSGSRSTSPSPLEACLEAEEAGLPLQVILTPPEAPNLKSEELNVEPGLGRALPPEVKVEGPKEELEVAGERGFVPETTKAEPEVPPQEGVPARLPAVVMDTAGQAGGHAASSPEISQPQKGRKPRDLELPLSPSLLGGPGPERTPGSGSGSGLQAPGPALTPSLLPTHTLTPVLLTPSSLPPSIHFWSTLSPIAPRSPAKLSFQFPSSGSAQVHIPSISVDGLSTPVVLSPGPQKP
# How it was run: as §1
# [3] = target: T3, GABPA (Homo sapiens, UniProt Q06546 1-454); details: protein: recombinant; tags: N-terminal GST; dsDNA, one strand shown
# T3 sequence: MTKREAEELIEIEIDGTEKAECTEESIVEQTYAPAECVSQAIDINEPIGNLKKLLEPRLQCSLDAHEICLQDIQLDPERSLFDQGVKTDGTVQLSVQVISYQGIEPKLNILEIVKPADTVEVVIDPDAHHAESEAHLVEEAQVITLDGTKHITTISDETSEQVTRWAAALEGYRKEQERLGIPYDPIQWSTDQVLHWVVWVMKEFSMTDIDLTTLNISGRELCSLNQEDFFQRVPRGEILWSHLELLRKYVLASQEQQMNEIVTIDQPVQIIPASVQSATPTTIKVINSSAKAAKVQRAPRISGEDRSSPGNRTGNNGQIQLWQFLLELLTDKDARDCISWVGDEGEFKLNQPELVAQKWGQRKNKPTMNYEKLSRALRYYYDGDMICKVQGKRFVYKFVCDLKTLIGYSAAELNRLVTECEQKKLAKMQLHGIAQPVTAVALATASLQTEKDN
# How it was run: as §1
# [4] = target: T4, ERG (Homo sapiens, UniProt P11308 1-479); details: protein: recombinant; tags: N-terminal GST; dsDNA, one strand shown
# T4 sequence: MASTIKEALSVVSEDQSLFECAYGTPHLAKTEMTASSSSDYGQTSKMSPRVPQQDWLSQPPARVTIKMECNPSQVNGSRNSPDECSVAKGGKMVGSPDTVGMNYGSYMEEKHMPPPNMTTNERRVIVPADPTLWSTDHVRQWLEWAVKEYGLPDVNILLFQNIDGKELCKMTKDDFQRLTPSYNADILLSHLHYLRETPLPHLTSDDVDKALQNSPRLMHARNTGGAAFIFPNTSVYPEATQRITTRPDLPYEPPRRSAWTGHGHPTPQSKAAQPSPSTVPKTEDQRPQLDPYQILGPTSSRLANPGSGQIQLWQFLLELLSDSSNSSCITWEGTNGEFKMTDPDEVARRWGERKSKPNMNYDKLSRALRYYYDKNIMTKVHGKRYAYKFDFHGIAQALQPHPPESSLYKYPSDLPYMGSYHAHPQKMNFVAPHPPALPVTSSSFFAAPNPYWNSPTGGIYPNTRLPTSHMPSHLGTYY
# How it was run: as §1
# [5] = target: ELF1 (Homo sapiens, UniProt P32519 1-619); details: protein: recombinant; tags: N-terminal GST; dsDNA, one strand shown
# How it was run: as §1
# [6] = target: T5, EHF (Homo sapiens, UniProt Q9NZC4 1-300); details: protein: recombinant; tags: N-terminal GST; dsDNA, one strand shown
# T5 sequence: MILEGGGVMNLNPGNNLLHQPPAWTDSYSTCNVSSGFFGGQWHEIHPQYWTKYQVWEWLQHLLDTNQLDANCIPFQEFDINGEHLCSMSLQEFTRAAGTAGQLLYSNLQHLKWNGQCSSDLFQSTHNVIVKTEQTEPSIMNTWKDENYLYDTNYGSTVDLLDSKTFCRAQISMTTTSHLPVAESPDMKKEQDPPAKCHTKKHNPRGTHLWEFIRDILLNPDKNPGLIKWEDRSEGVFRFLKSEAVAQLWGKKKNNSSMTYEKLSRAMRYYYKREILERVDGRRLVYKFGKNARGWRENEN
# How it was run: as §1
# [7] = target: SPI1 (Homo sapiens, UniProt P17947 1-270); details: protein: recombinant; tags: N-terminal GST; dsDNA, one strand shown
# How it was run: as §1
# [8] = target: SPIB (Homo sapiens, UniProt Q01892 1-262); details: protein: recombinant; tags: N-terminal GST; dsDNA, one strand shown
# How it was run: as §1
# [9] = target: T6, ELK3 (Homo sapiens, UniProt P41970 1-407); details: protein: recombinant; tags: N-terminal GST; dsDNA, one strand shown
# T6 sequence: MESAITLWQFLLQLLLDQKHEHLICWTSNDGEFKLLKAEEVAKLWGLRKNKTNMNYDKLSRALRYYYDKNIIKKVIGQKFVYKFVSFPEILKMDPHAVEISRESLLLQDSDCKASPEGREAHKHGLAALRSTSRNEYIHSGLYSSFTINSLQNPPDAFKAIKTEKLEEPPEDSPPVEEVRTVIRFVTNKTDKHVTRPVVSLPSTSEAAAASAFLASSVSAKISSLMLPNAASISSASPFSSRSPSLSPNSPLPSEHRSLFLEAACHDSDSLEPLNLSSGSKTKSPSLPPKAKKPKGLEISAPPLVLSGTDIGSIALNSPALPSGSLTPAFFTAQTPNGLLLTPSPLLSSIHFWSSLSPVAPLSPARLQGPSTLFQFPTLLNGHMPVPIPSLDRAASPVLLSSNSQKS
# How it was run: as §1
# [10] = target: T7, FEV (Homo sapiens, UniProt Q99581 1-238); details: protein: recombinant; tags: N-terminal GST; dsDNA, one strand shown
# T7 sequence: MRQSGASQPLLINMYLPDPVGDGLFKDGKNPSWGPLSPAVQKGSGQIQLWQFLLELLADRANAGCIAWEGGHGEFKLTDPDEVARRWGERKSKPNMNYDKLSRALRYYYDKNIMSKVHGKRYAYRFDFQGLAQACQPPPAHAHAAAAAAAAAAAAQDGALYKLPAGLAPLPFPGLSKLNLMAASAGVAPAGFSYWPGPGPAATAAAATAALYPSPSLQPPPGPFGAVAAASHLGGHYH
# How it was run: as §1
# [11] = target: ETV5 (Homo sapiens, UniProt P41161 1-510); details: protein: recombinant; tags: N-terminal GST; dsDNA, one strand shown
# How it was run: as §1
# [12] = target: HSF1 (Homo sapiens, UniProt Q00613 1-529); details: protein: recombinant; tags: N-terminal GST; chain copies: 3; dsDNA, one strand shown
# How it was run: as §1
# [13] = target: T8, SPIC (Homo sapiens, UniProt Q8N5J4 1-248); details: protein: recombinant; tags: N-terminal GST; dsDNA, one strand shown
# T8 sequence: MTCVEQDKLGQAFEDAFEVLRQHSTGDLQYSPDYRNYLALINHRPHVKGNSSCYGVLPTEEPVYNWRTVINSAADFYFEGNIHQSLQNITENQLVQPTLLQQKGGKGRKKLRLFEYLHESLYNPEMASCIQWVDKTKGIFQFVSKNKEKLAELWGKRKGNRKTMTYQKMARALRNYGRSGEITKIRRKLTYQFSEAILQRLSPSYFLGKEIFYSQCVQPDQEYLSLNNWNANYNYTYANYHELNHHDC
# How it was run: as §1
# [14] = target: ELF4 (Homo sapiens, UniProt Q99607 1-663); details: protein: recombinant; tags: N-terminal GST; dsDNA, one strand shown
# How it was run: as §1
# [15] = target: T9, ELK4 (Homo sapiens, UniProt P28324-2 1-405); details: protein: recombinant; tags: N-terminal GST; dsDNA, one strand shown
# T9 sequence: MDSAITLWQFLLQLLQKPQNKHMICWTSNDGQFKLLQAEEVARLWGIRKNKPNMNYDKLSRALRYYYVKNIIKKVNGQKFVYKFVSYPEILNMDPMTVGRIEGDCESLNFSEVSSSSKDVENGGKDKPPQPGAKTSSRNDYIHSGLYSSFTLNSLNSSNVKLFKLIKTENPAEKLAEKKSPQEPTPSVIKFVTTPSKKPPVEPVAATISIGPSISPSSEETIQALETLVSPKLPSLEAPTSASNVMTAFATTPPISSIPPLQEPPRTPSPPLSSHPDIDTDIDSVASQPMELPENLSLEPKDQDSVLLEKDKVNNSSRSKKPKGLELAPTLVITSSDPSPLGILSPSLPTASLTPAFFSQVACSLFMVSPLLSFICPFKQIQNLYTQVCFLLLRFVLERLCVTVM
# How it was run: as §1
# [16] = target: T10, ETV2 (Homo sapiens, UniProt O00321 1-342); details: protein: recombinant; tags: N-terminal GST; dsDNA, one strand shown
# T10 sequence: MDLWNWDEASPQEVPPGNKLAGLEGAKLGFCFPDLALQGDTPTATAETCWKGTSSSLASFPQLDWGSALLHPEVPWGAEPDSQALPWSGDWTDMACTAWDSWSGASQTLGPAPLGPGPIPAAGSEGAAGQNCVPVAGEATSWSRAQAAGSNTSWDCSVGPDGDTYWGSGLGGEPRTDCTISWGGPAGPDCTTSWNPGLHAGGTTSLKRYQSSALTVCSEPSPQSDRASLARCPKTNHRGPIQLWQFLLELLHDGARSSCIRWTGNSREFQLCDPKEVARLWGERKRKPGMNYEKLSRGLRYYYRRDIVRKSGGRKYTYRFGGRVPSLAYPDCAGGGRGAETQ
# How it was run: as §1
# [17] = target: T11, ELF3 (Homo sapiens, UniProt P78545 1-371); details: protein: recombinant; tags: N-terminal GST; dsDNA, one strand shown
# T11 sequence: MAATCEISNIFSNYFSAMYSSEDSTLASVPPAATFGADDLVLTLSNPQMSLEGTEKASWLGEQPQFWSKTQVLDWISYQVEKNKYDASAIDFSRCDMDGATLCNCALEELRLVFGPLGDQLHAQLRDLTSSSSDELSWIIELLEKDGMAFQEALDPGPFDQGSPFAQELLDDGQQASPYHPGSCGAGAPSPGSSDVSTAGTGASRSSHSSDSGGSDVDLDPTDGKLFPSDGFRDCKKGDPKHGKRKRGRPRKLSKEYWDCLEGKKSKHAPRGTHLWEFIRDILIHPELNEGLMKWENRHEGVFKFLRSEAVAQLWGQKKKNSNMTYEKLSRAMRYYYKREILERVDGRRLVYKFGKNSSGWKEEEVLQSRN
# How it was run: as §1
# [18] = target: CRX (Homo sapiens, UniProt O43186 1-299); details: protein: recombinant; tags: N-terminal GST; dsDNA, one strand shown
# How it was run: as §1
# [19] = target: ETV1 (Homo sapiens, UniProt P50549 1-477); details: protein: recombinant; tags: N-terminal GST; dsDNA, one strand shown
# How it was run: as §1
# Chain of SPIB (Q01892 whole entry): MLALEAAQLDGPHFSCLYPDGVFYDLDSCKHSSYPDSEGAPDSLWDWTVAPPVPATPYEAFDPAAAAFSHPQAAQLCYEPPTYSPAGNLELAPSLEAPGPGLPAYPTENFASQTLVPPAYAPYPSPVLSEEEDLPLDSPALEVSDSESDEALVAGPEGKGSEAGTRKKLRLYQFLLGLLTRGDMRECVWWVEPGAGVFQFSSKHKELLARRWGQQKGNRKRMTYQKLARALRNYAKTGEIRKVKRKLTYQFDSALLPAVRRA
# Chain of HSF1 (Q00613 whole entry): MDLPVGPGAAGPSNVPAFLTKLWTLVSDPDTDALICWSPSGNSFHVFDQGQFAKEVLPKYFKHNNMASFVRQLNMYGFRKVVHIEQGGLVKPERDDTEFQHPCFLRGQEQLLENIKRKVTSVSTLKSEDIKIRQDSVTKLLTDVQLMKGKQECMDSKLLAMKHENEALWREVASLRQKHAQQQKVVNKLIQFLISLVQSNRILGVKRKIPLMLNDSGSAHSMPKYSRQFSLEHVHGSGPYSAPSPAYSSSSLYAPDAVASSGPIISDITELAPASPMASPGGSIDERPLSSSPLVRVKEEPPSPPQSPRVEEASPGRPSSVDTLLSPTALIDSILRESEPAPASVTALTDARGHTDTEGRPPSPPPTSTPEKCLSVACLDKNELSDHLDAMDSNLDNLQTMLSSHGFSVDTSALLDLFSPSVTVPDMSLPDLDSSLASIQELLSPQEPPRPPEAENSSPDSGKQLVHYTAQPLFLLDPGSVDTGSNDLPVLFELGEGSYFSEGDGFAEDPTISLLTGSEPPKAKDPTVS
# Chain of ETV1 (P50549 whole entry): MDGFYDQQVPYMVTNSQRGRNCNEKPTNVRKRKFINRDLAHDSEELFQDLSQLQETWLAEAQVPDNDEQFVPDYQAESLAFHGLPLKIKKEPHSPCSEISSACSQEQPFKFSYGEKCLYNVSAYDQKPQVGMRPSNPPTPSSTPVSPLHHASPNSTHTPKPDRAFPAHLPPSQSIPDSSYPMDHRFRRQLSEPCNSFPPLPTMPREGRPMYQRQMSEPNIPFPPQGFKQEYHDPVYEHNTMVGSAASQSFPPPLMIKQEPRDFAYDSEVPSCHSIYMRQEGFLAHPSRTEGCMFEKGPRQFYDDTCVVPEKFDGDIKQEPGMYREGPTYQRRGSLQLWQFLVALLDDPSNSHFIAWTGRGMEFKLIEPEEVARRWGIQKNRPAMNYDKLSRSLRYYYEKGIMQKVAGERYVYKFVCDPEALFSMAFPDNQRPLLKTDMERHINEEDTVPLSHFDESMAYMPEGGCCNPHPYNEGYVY
# Chain of ETV5 (P41161 whole entry): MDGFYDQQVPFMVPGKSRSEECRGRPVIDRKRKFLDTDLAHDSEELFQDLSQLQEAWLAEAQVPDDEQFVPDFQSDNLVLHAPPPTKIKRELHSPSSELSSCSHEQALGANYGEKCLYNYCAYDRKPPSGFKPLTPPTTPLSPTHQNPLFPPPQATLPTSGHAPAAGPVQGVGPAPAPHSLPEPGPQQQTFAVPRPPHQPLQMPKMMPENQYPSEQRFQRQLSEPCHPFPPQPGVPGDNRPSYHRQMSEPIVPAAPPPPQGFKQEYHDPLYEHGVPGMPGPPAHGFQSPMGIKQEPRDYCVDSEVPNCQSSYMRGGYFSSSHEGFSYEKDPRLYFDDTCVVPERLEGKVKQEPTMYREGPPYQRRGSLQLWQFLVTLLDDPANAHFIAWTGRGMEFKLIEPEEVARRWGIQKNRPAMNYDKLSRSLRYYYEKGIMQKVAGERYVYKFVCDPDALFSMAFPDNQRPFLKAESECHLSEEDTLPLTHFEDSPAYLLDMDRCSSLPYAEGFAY
# Chain of ELF4 (Q99607 whole entry): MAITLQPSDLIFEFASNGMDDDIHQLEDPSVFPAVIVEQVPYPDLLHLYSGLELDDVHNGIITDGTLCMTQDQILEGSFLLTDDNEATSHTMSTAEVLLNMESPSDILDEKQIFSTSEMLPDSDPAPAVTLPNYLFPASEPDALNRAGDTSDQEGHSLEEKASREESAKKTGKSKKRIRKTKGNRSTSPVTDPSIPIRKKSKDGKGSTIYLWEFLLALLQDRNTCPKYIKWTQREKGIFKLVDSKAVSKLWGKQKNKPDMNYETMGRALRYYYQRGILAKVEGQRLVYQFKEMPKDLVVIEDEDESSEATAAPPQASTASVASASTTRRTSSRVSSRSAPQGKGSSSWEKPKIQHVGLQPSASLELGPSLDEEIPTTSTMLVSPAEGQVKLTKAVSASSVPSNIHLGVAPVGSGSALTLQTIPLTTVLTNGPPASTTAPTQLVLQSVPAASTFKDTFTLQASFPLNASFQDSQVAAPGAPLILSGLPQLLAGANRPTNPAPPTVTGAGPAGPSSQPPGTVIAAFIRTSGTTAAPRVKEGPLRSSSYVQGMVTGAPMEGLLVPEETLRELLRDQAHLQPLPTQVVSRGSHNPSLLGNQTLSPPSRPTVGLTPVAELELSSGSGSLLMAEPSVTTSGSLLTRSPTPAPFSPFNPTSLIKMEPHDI
# Chain of ELF1 (P32519 whole entry): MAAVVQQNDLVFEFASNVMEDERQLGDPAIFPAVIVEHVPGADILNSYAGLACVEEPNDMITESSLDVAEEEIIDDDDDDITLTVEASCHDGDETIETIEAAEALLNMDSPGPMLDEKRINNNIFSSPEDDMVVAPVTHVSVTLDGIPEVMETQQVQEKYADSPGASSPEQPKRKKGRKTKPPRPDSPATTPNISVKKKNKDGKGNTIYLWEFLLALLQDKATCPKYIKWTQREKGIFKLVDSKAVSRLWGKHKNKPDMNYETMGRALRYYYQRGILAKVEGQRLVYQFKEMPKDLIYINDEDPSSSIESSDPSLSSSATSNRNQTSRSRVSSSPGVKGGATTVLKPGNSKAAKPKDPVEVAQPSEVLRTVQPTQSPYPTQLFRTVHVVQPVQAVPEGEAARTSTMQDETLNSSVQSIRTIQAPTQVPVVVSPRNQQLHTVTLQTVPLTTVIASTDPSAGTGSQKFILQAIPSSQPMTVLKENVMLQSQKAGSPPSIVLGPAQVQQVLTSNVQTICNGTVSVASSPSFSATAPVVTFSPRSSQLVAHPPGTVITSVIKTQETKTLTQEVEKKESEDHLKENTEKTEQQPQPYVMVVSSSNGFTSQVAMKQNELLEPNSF
# Chain of CRX (O43186 whole entry): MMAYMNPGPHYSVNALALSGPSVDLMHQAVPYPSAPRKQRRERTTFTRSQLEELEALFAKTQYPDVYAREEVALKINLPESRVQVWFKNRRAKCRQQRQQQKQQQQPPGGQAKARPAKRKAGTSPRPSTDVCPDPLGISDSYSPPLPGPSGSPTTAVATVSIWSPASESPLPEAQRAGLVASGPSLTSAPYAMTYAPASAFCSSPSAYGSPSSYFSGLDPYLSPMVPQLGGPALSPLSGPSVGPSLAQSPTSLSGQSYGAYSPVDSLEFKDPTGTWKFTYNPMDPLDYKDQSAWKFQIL
sequence,measurement,setting,value
CCCTAC,binding signal,[1],"1.5 fold enrichment (6-mer frequency, TF over GST control)"
same,binding signal,[2],"1.49 fold enrichment (6-mer frequency, TF over GST control)"
same,binding signal,[3],"1.33 fold enrichment (6-mer frequency, TF over GST control)"
same,binding signal,[4],"1.33 fold enrichment (6-mer frequency, TF over GST control)"
same,binding signal,[5],"1.4 fold enrichment (6-mer frequency, TF over GST control)"
same,binding signal,[6],"1.33 fold enrichment (6-mer frequency, TF over GST control)"
same,binding signal,[7],"1.36 fold enrichment (6-mer frequency, TF over GST control)"
same,binding signal,[8],"1.25 fold enrichment (6-mer frequency, TF over GST control)"
same,binding signal,[9],"1.65 fold enrichment (6-mer frequency, TF over GST control)"
same,binding signal,[10],"1.46 fold enrichment (6-mer frequency, TF over GST control)"
same,binding signal,[11],"1.43 fold enrichment (6-mer frequency, TF over GST control)"
same,binding signal,[12],"1.13 fold enrichment (6-mer frequency, TF over GST control)"
same,binding signal,[13],"1.45 fold enrichment (6-mer frequency, TF over GST control)"
same,binding signal,[14],"1.47 fold enrichment (6-mer frequency, TF over GST control)"
same,binding signal,[15],"1.53 fold enrichment (6-mer frequency, TF over GST control)"
same,binding signal,[16],"1.22 fold enrichment (6-mer frequency, TF over GST control)"
same,binding signal,[17],"1.48 fold enrichment (6-mer frequency, TF over GST control)"
same,binding signal,[18],"1.19 fold enrichment (6-mer frequency, TF over GST control)"
same,binding signal,[19],"1.46 fold enrichment (6-mer frequency, TF over GST control)"
